This is one part of a sample in which hits are shown more often than they occur.
ERG-DNA inh = blocks human ERG Ets domain binding to DNA. P11308. fluorescence polarization, His-ERG Ets domain / labelled DNA. Potency, µM (series often up to 76.9 µM), most hits filed as inhibitors. 0.028% of 370,000 active; active = well fitted inhibition curve with a large enough effect in the polarisation, with a control signal flat; inconclusive = small, poorly fitted or top-dose-only effect, or effect the other way, or a change in a side signal; inactive = no such curve, though single readings can be large or run the other way; the % refers to the polarisation;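 also: polarization taken with two DNA probes labelled with fluorescein and Texas red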
Target sequence (P11308 whole entry, looked up, the tested form may be a part): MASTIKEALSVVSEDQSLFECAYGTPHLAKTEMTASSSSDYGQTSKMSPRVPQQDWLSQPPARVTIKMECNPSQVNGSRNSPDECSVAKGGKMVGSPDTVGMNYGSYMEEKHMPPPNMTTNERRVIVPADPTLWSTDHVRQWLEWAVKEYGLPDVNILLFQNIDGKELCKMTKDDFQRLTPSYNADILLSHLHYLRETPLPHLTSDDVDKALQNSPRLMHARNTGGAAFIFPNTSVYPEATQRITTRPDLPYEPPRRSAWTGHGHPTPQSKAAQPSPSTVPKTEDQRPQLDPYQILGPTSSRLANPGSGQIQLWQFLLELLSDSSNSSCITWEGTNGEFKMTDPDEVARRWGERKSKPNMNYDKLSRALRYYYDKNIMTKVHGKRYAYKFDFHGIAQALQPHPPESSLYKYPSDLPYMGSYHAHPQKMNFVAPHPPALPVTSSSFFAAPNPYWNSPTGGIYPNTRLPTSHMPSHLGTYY
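His-tagged ERG Ets domain (1 uM in the protein solution; 300mM KCl, 50mM Tris-HCl, 1mM EDTA, 1mM DTT, pH 7.5) received compound, then a probe mix of 5 nM fluorescein-DNA and 100nM Texas-615-DNA. Fluorescence polarization was read for both dyes.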
VP16 counter = Gal4-VP16 reporter inhibition counter-screen; Potency, µM (top dose mostly 53.6 µM), most hits filed as inhibitors; AID 2546; Drosophila S2 Gal4-VP16 UAS-luciferase, luminescence, 20 h; 3.5% of 310,000 active;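 also: Gal4-VP16 expression switched on by copper sulfate through the metallothionein promoter; nearly all actives have a fitted effect of over 50% in size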
Giardia kill = Giardia lamblia killing; Giardia lamblia trophozoite viability; activity change, % at 7.66 µM, hits read low; 0.15% of 340,000 active; AID 540267; in the data active = activity change below about -80%; inconclusive = between about -30% and that limit;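 also: parasites exposed to compound for two days anaerobically before the ATP read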
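Compounds were tested on trophozoites seeded at 100 cells/well and held 48 hrs at 37 deg C anaerobically. An ATP-based luminescent kit measured the remaining live cells.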
a7 integrin act = activates integrin-mediated alleviation for muscular dystrophy; alpha7betagal myoblasts, beta-gal FDG fluorescence, 48 h; Potency, µM (highest dose often 38.3 µM), hits mostly activators; 0.064% of 350,000 active; AID 624291; also: nearly all actives have a fitted effect of over 60% in size
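alpha7betagal+/- myoblasts (passage 13, 250/well) treated 48 h at 37C with compounds at 1:260 dilution of DMSO stock. Lysed, then beta-galactosidase activity read as FDG fluorescence (ex 480/em 540) after 30 min, with pre-read for autofluorescence.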
RORgamma inh = inhibitors of mouse ROR gamma transcriptional activity; 5.4% of 310,000 active; P51450; Potency, µM (highest dose often 53.6 µM), actives largely listed as inhibitors; Drosophila S2 Gal4-RORgamma UAS-luciferase reporter, 20 h; also: nearly all actives have a fitted effect of over 60% in size
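ROR gamma transcriptional activity was tracked as Gal4-UAS luciferase output in stably transfected Drosophila Schneider cells, with compound added 1 hr before 700 uM copper sulfate induction and a 20 hr ambient-temperature incubation.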
Hits are given with their value; - = inactive; ? = inconclusive; . = no result shown; [ ] = dose if it differs, or a comment. Unless noted, calls follow the shape of the dose curve; as a rule, active = well fitted curve in the direction sought with a large enough effect; inconclusive = small, poorly fitted or top-dose-only effect, or another doubt; inactive = no such curve, though single readings can be large; an effect the other way counts as inactive or inconclusive.

SMILES | ERG-DNA inh | VP16 counter | Giardia kill | a7 integrin act | RORgamma inh
CSc1cc(-c2ccc(Cl)cc2)c(C(=O)NN)s1 | - | ? | - | - | 11.2µM
CC(=O)N/C(N)=N/c1nc2cc([N+](=O)[O-])ccc2o1 | - | - | - | - | -
COc1ccccc1CNC(=O)N1CCN(S(=O)(=O)c2ccccc2)CC1 | - | - | - | - | -
C[C@H](N)C(=O)N[C@@H](CO)C(=O)N[C@H](C(=O)N[C@H](C(=O)N[C@H](C(=O)N[C@@H](CC(N)=O)C(=O)N[C@@H](Cc1ccc(O)cc1)C(=O)N[C@H](C(=O)O)[C@@H](C)O)[C@@H](C)O)[C@@H](C)O)[C@@H](C)O | . | - | . | . | -
O=c1c(C=NCCCO)c(-c2ccccc2)[nH]n1-c1nc2ccccc2s1 | - | - | - | ? | ?
CC1(C)C(O)=C(c2nc3ccccc3[nH]2)C(=N)N1c1ccccc1 | - | 11µM | - | - | 1.8µM
FC(F)(F)c1nc(N2CCCC2)ncc1-c1nnnn1-c1ccccc1 | - | ? | - | - | -
O=C(N/N=C/c1cc(Br)c(Br)o1)c1cccnc1 | - | ? | - | - | ?
O=[N+]([O-])c1ccc(S(=O)(=O)Nc2nc3ccccc3nc2Nc2ccccc2)cc1 | - | ? | - | - | 8.9µM
O=C(NC(=S)N1CCc2ccccc21)c1ccccc1Cl | - | 1µM | - | - | 0.447µM
COC(=O)c1ccccc1NC(=O)CSc1nc2ccccc2nc1Cc1ccccc1OC | - | . | . | . | .
Cc1nc(C)c(C(=O)Nc2ncc([N+](=O)[O-])s2)o1 | - | ? | -87.7 | - | 7.94µM
Cc1ccc(NC(=S)N2CCCC(c3nc4ccccc4[nH]3)C2)cc1 (centres undefined) | - | - | - | - | ?
CCCN1CCC2(CC1)C(C#N)=C(N)Oc1c2sc2nc(C)cc(C)c12 | - | - | - | - | -
COc1cc2c(cc1OC)CN(c1ccc([N+](=O)[O-])cc1Cl)CC2 | - | 18µM | - | - | ?
CCCc1ccc(C(=O)O)cc1 | . | - | . | . | -[10 µM]
Cc1cccc(NC2=C(Cl)C(=O)OC2OC(=O)c2ccco2)c1 (centres undefined) | - | ? | - | - | 11.2µM
CCOC(=O)c1c(NC(C)=O)sc2c1CCN(Cc1ccccc1)C2 | - | - | - | - | -
CCCCC(=O)Nc1nnnn1CCC | - | ? | - | - | 14µM
CCCCn1nnc(NC(=S)NC(=O)c2ccc(OCC)c([N+](=O)[O-])c2)n1 | - | 2.5µM | - | - | 2.8µM
Cc1ccc(OCc2n[nH]c(=S)n2-c2ccc(Cl)cc2)cc1 | - | 3.2µM | - | - | -[1.91 µM]
Cc1cccc(NC(=S)Nc2ccccn2)c1 | - | 6.3µM | - | - | 0.5µM
COc1ccccc1/C=C\C(=O)NCC(=O)N/N=C/c1cccc(OC)c1O | - | 7.08µM | - | - | 4.47µM
O=C(COc1ccccc1Br)Nc1ccc2c(c1)OCCCO2 | - | - | - | - | 17.8µM
CCN(CC)C(=O)c1sc2c(c1C)c(=O)n(-c1ccc(Cl)c(Cl)c1)c(=O)n2Cc1ccccc1C#N | - | . | . | . | .
SMILES | ERG-DNA inh | VP16 counter | Giardia kill | a7 integrin act | RORgamma inh
CCOc1ccc(-n2nc3ccc(NC(=O)c4ccc5c(c4)OCCO5)cc3n2)cc1 | . | 11.2µM | - | - | 10µM
COc1ccccc1-c1nc(NCc2ccccc2)c2ccccc2n1 | . | ? | . | . | 35µM
Cc1nn(Cc2ccccc2)c(C)c1/C=N/NC(=O)c1ccncc1 | - | - | - | - | -
O=[N+]([O-])c1ccc(/C=N/NC2=NS(=O)(=O)c3ccccc32)cc1 | - | - | - | - | -
CC1CC(C)(C)NC(=S)N1CCC(=O)NCc1ccc(F)cc1 (centres undefined) | - | - | - | - | ?
COCCNc1nc2c(c(=O)n(C)c(=O)n2C)n1Cc1cccc(C)c1 | - | 10µM | - | - | ?
O=C(O)[C@H]1C[C@@H](CP(=O)(O)O)CCN1 | . | - | - | . | -
COC(=O)c1ccc(NC(=S)NC(=O)c2c(-c3ccccc3)noc2C)cc1 | - | ? | - | - | 7.08µM
Cc1cccc(NC(=S)N2CCN(c3ccccn3)CC2)c1 | - | ? | - | - | ?
Fc1ccc(NC(=S)Nc2ccc(Cl)cc2Cl)cc1 | - | - | - | - | ?
COc1ccc(S(=O)(=O)N2CCN=C2SCc2cccc(F)c2)cc1 | - | - | - | - | -
Cc1nc2ccc(C(=O)N3c4ccccc4CC3C)cc2s1 (centres undefined) | - | - | - | - | -
CCOc1ccc(C(=O)Nc2nc3ccccc3[nH]2)cc1OCC | - | 16µM | - | - | 1.4µM
